Eleven compounds from PubChem BioAssay (EPA / NIEHS) can be followed below.

SMILES strings stand for the structures. Inconclusive results are not listed. Calls of active or inactive are those of the source. The calls were made as follows: active = hit-call score of the fitted dose curve at least 0.9, where 1 is the maximum; inconclusive = response in the unintended direction; inactive = score below 0.9.

This assay deals with human Phosphoinositide 3-kinase alpha (PI3Ka), PIK3CA (gene 5290) (UniProt P42336). The experiment in a line: NVS_ENZ_hPI3Ka: NovaScreen (NVS) Enzymatic Assay for human Phosphoinositide 3-kinase alpha (PI3Ka) (AID 2283196). As to the method: NVS_ENZ_hPI3Ka is a biochemical, single-readout assay that uses extracted gene-proteins in a cell-free assay. Measurements were taken 1 hour after chemical dosing in a 384-well plate.NVS_ENZ_hPI3Ka is one of one assay component(s) measured or calculated from the NVS_ENZ_hPI3Ka assay. It is designed to make measurements of enzyme activity, a form of enzyme reporter, as detected with fluorescence intensity signals by Fluorescence and electrophoretic mobility shift technology.Data from the assay component NVS_ENZ_hPI3Ka was analyzed into 1 assay endpoint. This assay endpoint, NVS_ENZ_hPI3Ka, was analyzed in the positive analysis fitting direction relative to DMSO as the negative control and baseline of activity. Using a type of enzyme reporter, loss-of-signal activity can be used to understand changes in the enzymatic activity as they relate to the gene PIK3CA. Furthermore, this assay endpoint can be referred to as a primary readout, because this assay has produced multiple assay endpoints where this one serves a enzymatic activity function. To generalize the intended target to other relatable targets, this assay endpoint is annotated to the kinase intended target family, where the subfamily is phosphoinositol kinase.
Chain of human Phosphoinositide 3-kinase alpha (PI3Ka), PIK3CA (gene 5290) (P42336 whole entry, looked up): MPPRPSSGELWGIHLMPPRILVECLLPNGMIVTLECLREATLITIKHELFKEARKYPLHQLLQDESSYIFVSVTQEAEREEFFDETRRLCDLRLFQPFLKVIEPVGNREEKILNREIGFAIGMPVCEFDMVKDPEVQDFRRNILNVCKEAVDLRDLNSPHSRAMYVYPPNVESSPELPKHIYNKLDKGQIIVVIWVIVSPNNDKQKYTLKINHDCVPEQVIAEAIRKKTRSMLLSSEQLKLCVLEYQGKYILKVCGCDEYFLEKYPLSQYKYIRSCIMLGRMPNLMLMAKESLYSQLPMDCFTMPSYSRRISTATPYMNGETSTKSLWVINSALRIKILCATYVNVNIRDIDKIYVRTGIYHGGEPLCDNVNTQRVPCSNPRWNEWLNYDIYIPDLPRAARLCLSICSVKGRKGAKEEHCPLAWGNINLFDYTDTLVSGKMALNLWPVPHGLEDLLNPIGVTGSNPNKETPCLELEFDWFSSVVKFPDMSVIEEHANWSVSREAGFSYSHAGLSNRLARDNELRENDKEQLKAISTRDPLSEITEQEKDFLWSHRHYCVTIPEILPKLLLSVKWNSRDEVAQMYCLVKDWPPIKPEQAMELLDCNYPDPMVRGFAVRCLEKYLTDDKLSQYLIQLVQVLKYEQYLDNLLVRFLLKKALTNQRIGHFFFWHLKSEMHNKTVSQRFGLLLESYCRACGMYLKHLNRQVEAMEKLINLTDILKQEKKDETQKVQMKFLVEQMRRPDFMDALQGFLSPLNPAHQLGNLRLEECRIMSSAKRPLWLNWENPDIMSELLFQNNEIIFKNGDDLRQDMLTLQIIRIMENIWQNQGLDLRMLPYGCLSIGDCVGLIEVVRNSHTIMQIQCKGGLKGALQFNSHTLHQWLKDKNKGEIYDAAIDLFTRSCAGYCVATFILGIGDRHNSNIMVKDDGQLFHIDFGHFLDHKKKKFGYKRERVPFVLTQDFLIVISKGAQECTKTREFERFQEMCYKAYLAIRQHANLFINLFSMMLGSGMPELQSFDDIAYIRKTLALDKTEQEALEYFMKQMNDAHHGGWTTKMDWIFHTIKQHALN
Binding assays used specific radioligands (tritiated, iodinated) with non-radioactive competitive displacement ligands in agonist or antagonist protocols (as indicated) and various reference compounds and inhibitors to titrate specific binding to receptors and transporters. Most enzyme assays (CYPs, kinases, phosphatases, proteases, HDACs) used recombinant protein and specific substrates (fluorescence mostly, some colorimetric and radioactive) and inhibitors, followed by a biochemical separation of substrate and product. All assays for the biochemical HTS were initially run in duplicate at a single concentration (10 uM for CYP450 assays and 25 uM for all others). Assay-chemical combinations meeting a pre-defined threshold (e.g., 30% inhibition and other criteria defined below) were then run in singleton concentration-response format with maximum concentration of 20 uM for CYPs and 50 uM for all others. Each assay was run with positive and negative controls, and concurrent controls on every plate. The follow-up (secondary) screen tested active chemical-pairs in concentration series, as well as a few additional assays not tested in the primary screen, some selected negative inactives, and several cases re-run in the concentration series for confirmatory purposes.
As to `Cc1ccc(C(C)(C)O)cc1`, the concentration at half-maximal activity (AC50) (in general, the concentration giving half of the maximal activity seen) was 25 µM (active).

As for `CCCCCCOC(C)=O`, the compound was called inactive.

Turning to `CC/C(=C(\c1ccccc1)c1ccc(OCCN(C)C)cc1)c1ccccc1`, the concentration at half-maximal activity (AC50) was 16.1 µM (active).

As to `N#CCCCC(C#N)CCC#N` (stereo unspecified), the outcome was inactive.

Turning to `C=CC(=O)OCCCCCC`, the compound was classed as inactive.

In the case of `CC(C)Cc1ccccc1`, the call was inactive.

For `O=C1OC2(c3ccc(O)cc3Oc3cc(O)ccc32)c2ccccc21`, the outcome was inactive.

As to `CC(CO)c1ccccc1` (stereo unspecified), the result was inactive.

On to `CCOC(=O)C(=O)OCC`, for which the compound was classed as inactive.

Consider `C=CC(=O)OCC(CO)(COC(=O)C=C)COC(=O)C=C`, for which the outcome was inactive.

For `S=c1[nH][nH]c(=S)s1`, the outcome was inactive.
